Data taken from PubChem BioAssay AID1645875 (National Center for Advancing Translational Sciences (NCATS), 2021).
Inconclusive results are not listed. The source made the active and inactive calls. Calls come from the whole dose curve; as a rule, active = well fitted inhibition curve with a large enough effect; inconclusive = small, poorly fitted or top-dose-only effect; inactive = no such curve, though single readings can be large or run the other way.

Each compound was assayed against N-terminal Xaa-Pro-Lys N-methyltransferase 1 (Homo sapiens) (UniProt Q9BV86) (assay: Orthogonal qHTS for Inhibitors of N-terminal methyltransferase 1 (NTMT1): ThioGlo Assay). Conditions: NTMT1 SAHH-coupled ThioGlo fluorescence, 30 min; series mostly up to 84.5 µM.
Sequence of N-terminal Xaa-Pro-Lys N-methyltransferase 1 (Homo sapiens) (Q9BV86 whole entry, looked up): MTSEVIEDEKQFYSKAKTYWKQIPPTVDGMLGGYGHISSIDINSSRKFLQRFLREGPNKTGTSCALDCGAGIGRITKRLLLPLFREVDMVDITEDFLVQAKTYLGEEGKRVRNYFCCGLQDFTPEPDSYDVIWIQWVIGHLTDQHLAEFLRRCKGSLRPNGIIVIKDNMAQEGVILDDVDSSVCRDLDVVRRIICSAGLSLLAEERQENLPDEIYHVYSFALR
Source text: Assay Submitter (PI): Rong Huang Ph.D. Purdue University, West Lafayette, IN 47907 The N-terminal methytransferase 1 is the first methyltransferase that methylates protein alpha-N-amines and plays an important role in regulating cell mitosis, chromatin interactions and DNA repair. It is observed to be over-expressed in various cancer patient tissues like malignant melanoma and colorectal cancer tissues. Knockdown of NTMT1 in cancer cells causes cell mitotic defects and enhances sensitivity to DNA damaging chemotherapeutics. […] These critical cellular processes in which NTMT1 is implicated, coupled with emerging links to cellular dysfunction, strengthen the inference that NTMT1 is a compelling novel anticancer target. Progress have been made in understanding the molecular properties of NTMT1 and the biological consequences of protein alpha-N-terminal methylation, but there are no specific small molecule probes available for NTMT1 to fully characterize its MTase activity. To address this unmet need, a panel of assay is created and established to enable quantitative high-throughput screening (qHTS) for novel, potent, and selective small molecule NTMT1 inhibitors. Two orthogonal qHTS that use different reagents (ThioGlo vs. MTaseGlo) are developed for primary robotic screening against the NCATS chemical library of more than 400,000 small molecules. Identified inhibitors are reacquired, validated, and further characterized. […] Early Translation Branch (ETB) National Center for Advancing Translational Sciences (NCATS) National Institute of Health (NIH)
Materials: NTMT1 enzyme, substrate SPKRIA, control peptide RCC1-6 is provided by the Huang laboratory. MTaseGlo Assay: PROTOCOL TABLE; SEQUENCE No. (e.g., 1, 2, 3, etc.); […] (e.g., Cells, Incubation, Reagent, etc.); VALUE; DESCRIPTION 1; Enzyme; 3 uL; Dispense enzyme mixture (final concentrations of 125 nM NTMT1) into Greiner 1536-well black / solid bottom assay plate (Greiner Bio One, Monroe, NC). 2; Compounds; 23 nL; Compounds (at various concentration) and 1uM final concentration of RCC1-6 (SPKRIA) control were transferred via a Kalypsys Pin Tool (Wako USA) equipped with a 1536-slotted pin array (Wako Automation, Richmond, VA). 3; Incubation; 1 min; Incubate at room temperature. 4; Substrate; 1 uL; Dispense 1 uL of substrate solution (100uM SAM, 10uM SAHH, 15uM ThioGlo3 final concentration) was added to the wells bringing the final assay volume to 4uL. The assay plate was covered with metal lids. 5; Detection; Fluorescence; Initial fluorescence readout (background signal) was detected using the ViewLux microplate imager with an excitation filter of 340 nm and 450 nm emission filter. 6; Incubation; 30 min; Assay plates were incubation at room temperature in the dark. 7; Detection; Fluorescence; Final fluorescence readout was detected using the ViewLux microplate imager with an excitation filter of 340 nm and 450 nm emission filter. The data was normalized to the background fluorescence.

| SMILES | Potency |
| --- | --- |
| NC(=O)CI | 6.89 µM (active) |
| C[N+](C)(C)CC#CCN1CCCC1=O | 1.54 µM (active) |
| NC1CCc2cc(O)c(O)cc2C1 (stereo unspecified) | 10.9 µM (active) |
| C[N+]1(C)C2CCC1CC(OC(=O)c1c[nH]c3ccccc13)C2 (stereo unspecified) | 1.94 µM (active) |
| C[N+]1(C)CCN(c2ccccc2)CC1 | 2.74 µM (active) |
| CN[C@@H]1C[C@@H](c2ccc(Cl)c(Cl)c2)c2ccccc21 | inactive |
